Experimental findings from PubChem BioAssay (Tox21) are described below.

Test [1] in a line: qHTS assay to identify small molecule agonists of the estrogen receptor alpha (ER-alpha) signaling pathway in the presence of an antagonist - cell viability counter screen (AID 1259386). Further: nearly all actives have a fitted effect of over 30% in size. Further: potency means the concentration at half of the fitted maximal effect. The method in brief: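 Compounds tested at 15 concentrations for 22 h at 37C alongside 10.0nM (final) ICI-182,780 antagonist, in VM7Luc4E2 cells grown in phenol red-free, charcoal-stripped medium. Viability read by CellTiter-Fluor fluorescence after 1 h reagent incubation.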
For orientation: Quantitative high-throughput screening tests each substance at several concentrations.

In test [2] the target is Progesterone receptor (Homo sapiens) (UniProt P06401). The experiment in a line: qHTS assay to identify small molecule agonists of the progesterone receptor (PR) signaling pathway (AID 1346784; calls by dose curve; further: nearly all actives have a fitted effect of over 30% in size). The method in brief: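 Reporter assay, GripTite PR-UAS-bla HEK 293T cells: 16 hr exposure to DMSO-dissolved compounds at 37C, 5% CO2, in steroid-depleted (2% charcoal-stripped FBS) medium; beta-lactamase measured by FRET fluorescence.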
Sequence of Progesterone receptor (Homo sapiens) (P06401 whole entry, looked up): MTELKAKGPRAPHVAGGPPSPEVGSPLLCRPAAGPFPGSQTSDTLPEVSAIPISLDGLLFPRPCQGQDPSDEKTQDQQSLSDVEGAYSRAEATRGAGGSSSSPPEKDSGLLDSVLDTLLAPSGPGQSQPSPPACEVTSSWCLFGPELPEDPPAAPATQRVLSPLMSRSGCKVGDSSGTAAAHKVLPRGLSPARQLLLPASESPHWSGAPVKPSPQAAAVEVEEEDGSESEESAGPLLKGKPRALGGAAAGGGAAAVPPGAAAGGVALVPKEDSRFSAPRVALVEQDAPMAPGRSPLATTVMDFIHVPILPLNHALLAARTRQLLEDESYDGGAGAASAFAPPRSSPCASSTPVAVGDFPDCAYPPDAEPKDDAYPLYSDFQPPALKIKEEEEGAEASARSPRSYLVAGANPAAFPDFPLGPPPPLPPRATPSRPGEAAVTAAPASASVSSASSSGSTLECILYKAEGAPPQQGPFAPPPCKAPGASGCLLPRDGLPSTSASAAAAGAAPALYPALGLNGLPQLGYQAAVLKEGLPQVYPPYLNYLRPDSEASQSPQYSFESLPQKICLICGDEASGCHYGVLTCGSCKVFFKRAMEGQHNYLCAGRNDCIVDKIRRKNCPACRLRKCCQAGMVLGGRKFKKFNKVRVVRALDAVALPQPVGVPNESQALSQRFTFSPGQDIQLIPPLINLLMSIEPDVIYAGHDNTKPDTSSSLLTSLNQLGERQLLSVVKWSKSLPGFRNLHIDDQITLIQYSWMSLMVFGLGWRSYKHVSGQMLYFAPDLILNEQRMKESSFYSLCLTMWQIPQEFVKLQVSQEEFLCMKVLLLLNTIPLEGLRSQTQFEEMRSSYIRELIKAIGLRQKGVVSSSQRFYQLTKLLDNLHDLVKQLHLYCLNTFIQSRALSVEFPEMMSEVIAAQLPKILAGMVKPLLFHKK

The target is the same in test [3]. Description: qHTS assay to identify small molecule antagonists of the progesterone receptor (PR) signaling pathway (AID 1346795; active means well fitted inhibition curve with a large enough effect in the signal ratio in the repeat runs, not every such curve was filed as active; the % refers to the signal ratio; further: potency means the concentration at half of the fitted maximal effect). The method in brief: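 Stimulus R5020 at 1 nM final; cells HEK293T PR-UAS-bla; medium with 2% charcoal-stripped FBS; compound exposure 16 hr at 37C, 5% CO2; detection by FRET beta-lactamase substrate, 2 hr, room temperature.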
Test [4] can be described thus: qHTS assay to identify small molecule antagonists of the TGF-beta/Smad signaling pathway - cell viability counter screen (AID 1346824). Further: nearly all actives have a fitted effect of over 50% in size. The method in brief: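 Cytotoxicity counter-screen run in the same wells as the beta-lactamase Smad reporter read: CellTiter-Glo luminescence after 30 min at room temperature. HEK 293T SBE-bla cells had 5 hr compound exposure at 37 C with TGF-beta1 (0.25 ng/mL stock).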

Test [5] is described as follows: qHTS assay to identify small molecule agonists of the TGF-beta/Smad signaling pathway - cell viability counter screen (AID 1346829). Further: top concentration of the series differs between compounds; nearly all actives have a fitted effect of over 45% in size. The method in brief:
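In parallel with the Smad reporter read, viability of HEK 293T cells stably carrying SBE-bla is quantified by ATP luminescence following 5 hr compound treatment.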

Test [6] can be described thus: qHTS assay to identify small molecule agonists of the TGF-beta/Smad signaling pathway (AID 1346859; active means well fitted activation curve with a large enough effect in the signal ratio in the repeat runs, not every such curve was filed as active; the % refers to the signal ratio; further: series mostly up to about 77 µM). An outline of the steps:
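Screening used HEK 293T SBE-bla cells at 4,000/well. Test agents: 5 hr, 37 C. Detection: FRET substrate, 2 hr RT, then excitation 405 nm with emissions at 460 and 530 nm.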

The target in test [7] is Thyrotropin-releasing hormone receptor (Homo sapiens) (UniProt P34981). Description: qHTS assay to identify small molecule antagonists of the thyrotropin-releasing hormone receptor (TRHR) signaling pathway (AID 1346877; active means well fitted inhibition curve with a large enough effect in the repeat runs, not every such curve was filed as active; further: series mostly up to about 51 µM). The method in brief: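 Antagonist mode: after a 5 min room-temperature compound exposure, cells were stimulated with 1 nM (final) TRH. Dye-loaded TRHR-HEK293 cells were used, and calcium-dependent fluorescence was followed for 3 min, with 15-point titrations run in triplicate.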
Sequence of Thyrotropin-releasing hormone receptor (Homo sapiens) (P34981 whole entry, looked up): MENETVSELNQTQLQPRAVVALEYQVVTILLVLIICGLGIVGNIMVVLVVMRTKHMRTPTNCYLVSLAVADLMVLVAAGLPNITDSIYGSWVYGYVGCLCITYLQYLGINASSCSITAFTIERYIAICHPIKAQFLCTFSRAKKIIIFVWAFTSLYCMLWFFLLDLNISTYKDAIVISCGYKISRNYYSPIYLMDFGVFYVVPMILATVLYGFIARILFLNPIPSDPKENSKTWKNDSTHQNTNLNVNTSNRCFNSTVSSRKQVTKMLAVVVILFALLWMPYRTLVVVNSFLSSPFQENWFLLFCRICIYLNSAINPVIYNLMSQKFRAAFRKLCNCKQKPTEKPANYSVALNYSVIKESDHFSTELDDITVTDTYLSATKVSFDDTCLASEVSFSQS

Test [8] shares this target. Description: qHTS assay to identify small molecule agonists of the thyrotropin-releasing hormone receptor (TRHR) signaling pathway (AID 1346891; calls by dose curve; further: series mostly up to about 58 µM). The method in brief:
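Readout was intracellular calcium fluorescence in TRHR-Hek293 cells. Cells were incubated 18 h, dye-loaded 2 h at 37 °C, and treated with compound in agonist mode.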

The nature of test [9]: Human pregnane X receptor (PXR) small molecule agonists, qHTS cell viability counter screen (AID 1346977). Further: nearly all actives have a fitted effect of over 50% in size. Further: potency means the concentration at half of the fitted maximal effect. The method in brief: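 In each well, the PXR reporter HepG2 line was checked for viability: CellTiter-Fluor reagent added 23hr post-dosing, fluorescence read after 1hr incubation at 37C.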
Test [10] is described as follows: Caspase-3/7 induction in HepG2 cells by small molecules, qHTS assay (AID 1346978). Further: nearly all actives have a fitted effect of over 15% in size. The method in brief: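 Caspase-3/7 induction was measured by Caspase-Glo 3/7 luminescence (30 min, room temperature) after a 17 hr compound exposure of wild-type HepG2 cells seeded at 2,000 per well and pre-incubated 5 hr.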
Test [11] is described as follows: Caspase-3/7 induction in CHO-K1 cells by small molecules, qHTS cell viability counter screen (AID 1346979). Further: nearly all actives have a fitted effect of over 35% in size. Further: potency means the concentration at half of the fitted maximal effect. An outline of the steps: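 Following a 5hr settling period, CHO-K1 cells at 1,500 per well received DMSO-dissolved compounds. Cell viability was quantified 16hr later by CellTiter-Fluor fluorescence, measured after 1hr with reagent at 37C.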
Test [12] can be described thus: Caspase-3/7 induction in CHO-K1 cells by small molecules, qHTS assay (AID 1346980). Further: nearly all actives have a fitted effect of over 15% in size. The method in brief: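 Luminescent Caspase-Glo 3/7 read (30min, room temperature) quantified apoptosis induction. Cells were wild-type CHO-K1, treated with compound for 17hr at 37 C and 5% CO2.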
A short description of test [13]: Caspase-3/7 induction in HepG2 cells by small molecules, qHTS cell viability counter screen (AID 1346981). Further: nearly all actives have a fitted effect of over 30% in size. Further: potency means the concentration at half of the fitted maximal effect. An outline of the steps: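 CellTiter-Fluor fluorescence measured viability in the same wells used for Caspase-Glo 3/7. HepG2 (wild type) at 2,000 cells/well were pre-incubated 5 hr, dosed, and given reagent at 16 hr, with 1 hr further at 37C.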
In test [14] the target is Nuclear receptor subfamily 1 group I member 2 (Homo sapiens) (UniProt O75469). Description: Human pregnane X receptor (PXR) small molecule agonists, qHTS assay (AID 1346982). Further: nearly all actives have a fitted effect of over 35% in size. Further: potency means the concentration at half of the fitted maximal effect. The method in brief:
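Agonist mode: luminescence from ONE-Glo after 24 h compound exposure at 37C in HepG2 cells carrying hPXR-responsive CYP3A4 luciferase, plated in charcoal-stripped serum medium 5 h beforehand.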

The target in test [15] is Nuclear receptor subfamily 1 group I member 2 (Rattus norvegicus) (UniProt Q9R1A7). The experiment in a line: Rat pregnane X receptor (rPXR) activation by small molecules, qHTS assay (AID 1346983). Further: nearly all actives have a fitted effect of over 20% in size. Further: potency means the concentration at half of the fitted maximal effect. To be noted: rPXR luciferase reporter cells, One-Glo luminescence, 24 h; max activation: active compounds read high. The method in brief: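 Luminescent readout (One-Glo luciferase, 30 min room temperature) followed 24 hr compound treatment at 37 C of rPXR cells plated 2,000 per well and preincubated 5hr; qHTS format with compounds delivered in DMSO.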
Sequence of Nuclear receptor subfamily 1 group I member 2 (Rattus norvegicus) (Q9R1A7 whole entry, looked up): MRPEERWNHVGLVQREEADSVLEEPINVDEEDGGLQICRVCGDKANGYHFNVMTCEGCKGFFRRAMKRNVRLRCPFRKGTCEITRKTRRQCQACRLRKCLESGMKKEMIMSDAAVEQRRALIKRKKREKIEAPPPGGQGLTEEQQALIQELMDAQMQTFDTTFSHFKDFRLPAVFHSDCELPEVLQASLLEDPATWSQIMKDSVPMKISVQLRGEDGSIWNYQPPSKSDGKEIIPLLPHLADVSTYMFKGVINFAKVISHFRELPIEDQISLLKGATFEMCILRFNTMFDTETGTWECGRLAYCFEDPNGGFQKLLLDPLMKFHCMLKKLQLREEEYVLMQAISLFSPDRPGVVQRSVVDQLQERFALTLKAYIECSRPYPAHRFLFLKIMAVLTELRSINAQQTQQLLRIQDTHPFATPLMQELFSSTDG

Test [16] addresses Nuclear receptor subfamily 1 group I member 2 (Homo sapiens) (UniProt O75469). The experiment in a line: CYP3A4 induction through human pregnane X receptor (PXR) by small molecules, qHTS assay (AID 1346984). Further: nearly all actives have a fitted effect of over 40% in size. The method in brief:
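Read-out is luminescence after One-Glo addition, following a 3 hr, 37C incubation with Luciferin-IPA CYP3A4 substrate (3uM final). Before that, compounds were on DPX-2 cells (HepG2 co-transfected with PXR element plus CYP3A4-promoter luciferase) for 24 hr at 37C.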

Test [17] has the same target. The experiment in a line: Human pregnane X receptor (PXR) activation by small molecules, qHTS assay (AID 1346985). Further: nearly all actives have a fitted effect of over 40% in size. Further: potency means the concentration at half of the fitted maximal effect. An outline of the steps:
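DPX-2 cells (HepG2 co-transfected with a PXR response element and a CYP3A4-promoter luciferase construct) were seeded at 2,000 per well, rested 5 hr at 37C, then exposed to DMSO-dissolved compounds for 24 hr. Activation was read as luciferase luminescence.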

Test [18] in a line: qHTS assay to identify small molecule antagonists of the progesterone receptor (PR) signaling pathway - cell viability counter screen (AID 1346798). Further: series mostly up to about 92 µM; nearly all actives have a fitted effect of over 50% in size. The method in brief: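 In the same plates used for the beta-lactamase readout, cell viability of compound- and R5020-treated PR-UAS-bla HEK293T cells (16 hr, 37C) was assessed by CellTiter-Glo luminescence.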
Test [19] is described as follows: qHTS assay to identify small molecule agonists of the progesterone receptor (PR) signaling pathway - cell viability counter screen (AID 1346799; calls by dose curve; further: nearly all actives have a fitted effect of over 45% in size). The method in brief: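 Multiplexed viability read: CellTiter-Glo luminescence, 30 min RT, following LiveBLAzer FRET measurement on PR-UAS-bla HEK293T cells exposed to compounds 16 hr.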
Test [20] has as its target Thyrotropin receptor (Homo sapiens) (UniProt P16473). The experiment in a line: qHTS assay to identify small molecule antagonists of the thyroid stimulating hormone receptor (TSHR) signaling pathway (AID 1259385; calls by dose curve; further: nearly all actives have a fitted effect of over 20% in size). An outline of the steps:
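Antagonist mode: compound-treated TSHR-expressing HEK293 cells were stimulated with 1.5 ng/mL TSH (final) in presence of Ro20-1724 for 30 min at RT. HTRF cAMP detection after 1 h; each compound tested at 15 concentrations, triplicate.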

Unmarked numbers belong to inactive results. Inconclusive results are not listed. Calls of active or inactive are those of the source. Unless noted, the call rests on the fitted dose curve; in most records, active means well fitted curve in the direction sought with a large enough effect in the repeat runs; inconclusive means weak or mixed curves; inactive means no such curve, though single readings can be large; an effect the other way counts as inactive or inconclusive.
On the % scale 0 is the no-effect control and ±100 the full control effect.

Sequence of Thyrotropin receptor (Homo sapiens) (P16473 whole entry, looked up): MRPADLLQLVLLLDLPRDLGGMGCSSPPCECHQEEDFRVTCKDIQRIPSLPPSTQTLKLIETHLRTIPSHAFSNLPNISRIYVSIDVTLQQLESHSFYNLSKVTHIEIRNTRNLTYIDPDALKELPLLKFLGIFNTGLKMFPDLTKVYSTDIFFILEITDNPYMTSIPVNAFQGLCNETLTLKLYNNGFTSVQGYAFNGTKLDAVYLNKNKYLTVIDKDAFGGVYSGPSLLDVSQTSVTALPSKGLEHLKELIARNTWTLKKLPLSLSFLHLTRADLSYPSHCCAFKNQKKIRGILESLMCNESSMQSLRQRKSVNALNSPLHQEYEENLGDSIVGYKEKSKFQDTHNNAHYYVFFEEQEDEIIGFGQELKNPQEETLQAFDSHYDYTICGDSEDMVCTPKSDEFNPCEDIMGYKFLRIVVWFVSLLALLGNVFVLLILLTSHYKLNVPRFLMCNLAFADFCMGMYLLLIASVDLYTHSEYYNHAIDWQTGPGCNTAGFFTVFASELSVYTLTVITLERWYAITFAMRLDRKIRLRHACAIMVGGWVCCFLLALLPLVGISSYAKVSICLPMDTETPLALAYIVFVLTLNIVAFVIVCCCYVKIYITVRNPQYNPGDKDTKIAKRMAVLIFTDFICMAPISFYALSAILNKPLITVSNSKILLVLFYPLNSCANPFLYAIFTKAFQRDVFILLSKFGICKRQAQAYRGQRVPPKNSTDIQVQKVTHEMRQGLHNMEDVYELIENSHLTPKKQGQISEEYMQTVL
Sequence of Nuclear receptor subfamily 1 group I member 2 (Homo sapiens) (O75469 whole entry, looked up): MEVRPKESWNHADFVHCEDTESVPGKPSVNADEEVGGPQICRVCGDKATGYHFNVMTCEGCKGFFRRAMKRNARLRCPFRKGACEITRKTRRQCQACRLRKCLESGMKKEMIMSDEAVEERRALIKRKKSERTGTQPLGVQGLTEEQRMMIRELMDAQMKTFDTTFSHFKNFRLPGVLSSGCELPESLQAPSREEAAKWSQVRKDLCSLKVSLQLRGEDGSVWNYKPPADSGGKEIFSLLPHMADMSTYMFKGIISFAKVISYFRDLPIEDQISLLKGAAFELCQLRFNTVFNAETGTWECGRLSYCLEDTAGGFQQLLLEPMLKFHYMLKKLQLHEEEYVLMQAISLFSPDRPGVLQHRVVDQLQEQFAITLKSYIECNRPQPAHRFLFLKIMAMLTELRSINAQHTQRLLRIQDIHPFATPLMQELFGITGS

Regarding `O=S1(=O)OC(c2cc(Br)c(O)c(Br)c2)(c2cc(Br)c(O)c(Br)c2)c2ccccc21`, the Potency in [1] is 22.3 µM (active); in test [9] it was 12.5 µM (active); in test [11], 25 µM (active); in test [13], 25 µM (active). The Potency result in [2], in [3], in test [4], in test [5], in test [7] and in test [8] was “inactive” each time. The Potency entry in test [10], in test [12] and in [14] was “inactive” in each case. The call in test [6] was inactive.
`COCC(C)N(C(=O)CCl)c1c(C)csc1C` (stereo not given): the Potency result in test [1], in test [2], in [4], in [5], in test [7] and in [8] was “inactive” throughout. The Potency entry in test [9], in test [10], in test [12], in test [13], in [14] and in test [16] was “inactive” each time. Besides, the Potency result in [17] was “inactive”. Further, the Potency in test [3] was 54.5 µM (active). Moreover, the compound was classed as inactive in test [6]. In addition, the max activation in test [15] was -3.61%.
With `O=C1CN=C(c2ccccc2)c2cc(Cl)ccc2N1CC1CC1`, the Potency entry in [1], in test [2], in [4], in test [5], in test [7] and in test [8] was “inactive” each time. For the same compound, the Potency entry in test [9], in [10], in test [12] and in test [13] was “inactive” throughout. Moreover, the Potency is 11.4 µM (active) in test [3], 25.5 µM (active) in test [14], 11.2 µM (active) in test [15] and 2 µM (active) in test [17]. Moreover, the compound was classed as inactive in test [6].
For the compound `C/C=C/C=O`, the Potency entry in test [1], in test [2], in test [3], in [18], in test [19] and in test [4] was “inactive” each time. For the same compound, the Potency result in test [5], in test [9], in test [10], in [11], in test [12] and in test [13] was “inactive” in each case. Besides, the Potency entry in test [14] was “inactive”. Besides, the compound was classed as inactive in test [6].
In the case of `CS/C(C)=N/OC(=O)N(C)SN(C)C(=O)O/N=C(\C)SC`, the Potency result in test [1], in [2], in test [3], in test [19], in [4] and in [5] was “inactive” throughout. Further, the Potency entry in test [8], in [10], in test [12] and in test [13] was “inactive” throughout. In addition, the compound was called inactive in test [6].
Regarding `O=C(OC1CCCCC1)c1ccccc1C(=O)OC1CCCCC1`, the Potency result in test [20], in test [18], in test [7], in [8], in test [10] and in test [12] was “inactive” each time. Further, the Potency in test [3] is 16.2 µM (active). For the same compound, the result in [6] was inactive.
Take `O=C(Nc1ccccc1)Nc1cnns1`: the Potency entry in test [20], in [1], in test [4], in [5], in test [7] and in [8] was “inactive” in each case. Besides, the Potency result in [10], in test [12] and in test [13] was “inactive” in each case. In addition, the outcome in [6] was inactive. In addition, in [11], the Potency was 54.4 µM (active).
Turning to `CC(Cl)C(C)Cl` (stereo not given), the Potency result in [1], in [2], in test [3], in [18], in [19] and in test [4] was “inactive” in each case. In addition, the Potency result in test [5], in test [7], in [8], in test [9], in test [10] and in [11] was “inactive” throughout. In addition, the Potency result in test [12], in [13] and in test [14] was “inactive” each time. For the same compound, the result in [6] was inactive.
As to `CCOP(=S)(OCC)SCn1nnc2ccccc2c1=O`, the Potency result in [20], in [2], in test [4], in test [5], in test [8] and in [10] was “inactive” each time. Further, the Potency entry in test [12] was “inactive”. Besides, the Potency in [3] is 27.3 µM (active); in test [11], 68.6 µM (active). Further, in test [6], the call was inactive.
